Screen size: about 190,000 compounds; about 520 (0.27%) were called active. Inconclusive results (about 2%) are left out. The sample holds actives, similar compounds and a random draw of the others, so the mix is not that of the screen.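 Rule for the calls: active = GTP binding activity at least 20 points away from the 100% control level, either lower or higher; inconclusive = compound flagged as likely green fluorescent, judged across all proteins; inactive = the rest.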
target: Ras-related C3 botulinum toxin substrate 1 (Homo sapiens) (UniProt P63000); experiment: compounds altering fluorescent GTP loading on wildtype Rac1 – biochemical, GST-Rac1 beads, flow cytometry, multiplex, primary screen (AID 757); conditions: at 10 µM, actives lie on both sides, 0 = cold GTP competed, 100 = untreated

| Compound | GTP binding activity (% of control) |
| --- | --- |
| Cc1cccc(NC(=S)N2CCC(O)CC2)c1C | 100% (inactive) |
| COc1ccc(NC(=O)c2cc3nc(-c4ccccc4)cc(C)n3n2)cc1OC | 78% (active) |
| CC(=O)N1N=C(c2ccccc2)OC1c1cccnc1 (stereo unspecified) | 98% (inactive) |
| COc1cc(C(=S)NCc2ccccc2)cc(Br)c1O | 79% (active) |
| N#Cc1ccc(CSc2nnc3ccccn23)cc1 | 104% (inactive) |
| Cc1c(NC(=S)NC(=O)CCc2ccccc2)c(=O)n(-c2ccccc2)n1C | 101% (inactive) |
| O=C(O)/C=C/c1cn(-c2ccccc2)nc1-c1cccs1 | 94% (inactive) |
| O=C(O)/C=C/c1cn(Cc2ccccc2)nc1-c1cccs1 | 157% [activator] (active) |
| O=C(N1CCCCC1)N1CCN(C(=O)N2CCCCC2)CC1 | 98% (inactive) |
| CCOC(=O)c1sc(-c2cccc([N+](=O)[O-])c2)cc1N | 101% (inactive) |
| CN1CCN(C(=O)CCc2ncc(C(F)(F)F)cc2Cl)CC1 | 96% (inactive) |
| O=C(CSc1nn(-c2ccc(F)cc2)c(=S)s1)NC1CCS(=O)(=O)C1 (stereo unspecified) | 104% (inactive) |
| Cc1csc(CN(C)C(=O)CC2C(=O)NCCN2CC(C)(C)C)n1 (stereo unspecified) | 98% (inactive) |
| CC(C)OC(=O)Cn1nc(C(F)(F)F)c2c1CCCC2 | 93% (inactive) |
| Cc1cc(C)cc(C(=O)NCC(=O)OCC(=O)N2CCCCC2)c1 | 99% (inactive) |
| OCCC1CN(Cc2ccc(Oc3ncccn3)cc2)CCN1CCc1ccccc1 (stereo unspecified) | 98% (inactive) |
| CCC1CO/C(=C(\C(=C(Cl)Cl)N2CCOCC2)[N+](=O)[O-])N1 (stereo unspecified) | 101% (inactive) |
| N/C(=N\OC(=O)c1ccc2c(c1)OCO2)c1ccc(Br)cc1 | 94% (inactive) |
| COC(=O)c1c(C(=O)OC)c(-c2cccc(C)c2)n2c1CS(=O)C2 (stereo unspecified) | 95% (inactive) |
| CCN(CCCNC(=O)CCn1c(=O)[nH]c2ccsc2c1=O)c1ccccc1 | 99% (inactive) |
| O=C(NCC(=O)N(CC1CCCO1)C(C(=O)NC1CCCCC1)c1ccccc1)c1ccco1 (stereo unspecified) | 103% (inactive) |
| O=S(=O)(c1cccc(C(F)(F)F)c1)N1CCN(c2cnccn2)CC1 | 99% (inactive) |
| CC(=O)c1cc(C#N)c(N2CCCCC2)nc1C | 97% (inactive) |
| O=C(Nc1ccccc1C(=O)N1CCOCC1)c1ccc(Cl)cc1 | 98% (inactive) |
| O=c1cc(O)c(-c2cccc(C(F)(F)F)c2)c(Cl)[nH]1 | 97% (inactive) |
| CS(=O)(=O)N(CC(=O)N1CCCC1)Cc1ccccc1 | 106% (inactive) |
